In the supplement of paper PMC10849652:
Of roughly 7,900 targets only a part is listed; those with a hit were picked by preference. About 0.6% of all pairs of compound and target were hits.

Compound: CC1=C(C=C(C=C1)NC(=O)C2=CC(=CC=C2)C(C)(C)C#N)NC3=CC4=C(C=C3)N=CN(C4=O)C
Assay: log2 fold change, soluble protein after heating vs DMSO (PISA); higher = thermal stabilisation; K562 cells, 10 uM, 30 min; active = over 0.2 and 3.5 SD of the protein, either way, in both replicates (recomputed)
Summary of the method: (§1)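 K562 cells at 2×10^6 cells/mL were treated with 10 μM compound for 30 min. Aliquots were heated for 3 min across 48°C-58°C, pooled, and extracted in PBS with 0.5% NP-40 at 4°C; soluble protein was the supernatant after 21,000xg for 90 min. Soluble protein was quantified by TMTpro 16plex LC-MS/MS with channel sums equalised, and reported as log2 fold change in thermal stability against DMSO controls, with values from duplicates.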

Chain of UniProt O60934 (O60934 whole entry, looked up): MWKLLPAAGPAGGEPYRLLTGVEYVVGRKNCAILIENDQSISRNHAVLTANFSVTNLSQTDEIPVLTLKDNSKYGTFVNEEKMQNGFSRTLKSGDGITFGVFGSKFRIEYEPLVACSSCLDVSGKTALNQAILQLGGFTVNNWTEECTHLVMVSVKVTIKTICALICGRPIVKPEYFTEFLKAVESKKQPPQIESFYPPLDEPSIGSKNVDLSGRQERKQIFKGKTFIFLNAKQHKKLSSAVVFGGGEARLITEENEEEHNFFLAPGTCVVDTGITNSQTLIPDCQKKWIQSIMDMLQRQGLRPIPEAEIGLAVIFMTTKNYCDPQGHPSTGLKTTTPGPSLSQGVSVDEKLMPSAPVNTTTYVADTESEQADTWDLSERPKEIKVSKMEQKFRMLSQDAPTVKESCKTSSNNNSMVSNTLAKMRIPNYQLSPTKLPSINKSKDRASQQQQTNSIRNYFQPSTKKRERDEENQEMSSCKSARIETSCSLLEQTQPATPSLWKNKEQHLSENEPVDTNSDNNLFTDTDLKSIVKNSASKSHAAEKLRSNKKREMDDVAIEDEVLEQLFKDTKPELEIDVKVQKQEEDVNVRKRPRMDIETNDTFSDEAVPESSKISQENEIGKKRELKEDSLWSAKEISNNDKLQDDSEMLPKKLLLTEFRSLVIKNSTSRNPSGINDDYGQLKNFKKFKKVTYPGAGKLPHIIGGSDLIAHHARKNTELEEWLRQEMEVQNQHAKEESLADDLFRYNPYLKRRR
Chain of UniProt O95747 (O95747 whole entry, looked up): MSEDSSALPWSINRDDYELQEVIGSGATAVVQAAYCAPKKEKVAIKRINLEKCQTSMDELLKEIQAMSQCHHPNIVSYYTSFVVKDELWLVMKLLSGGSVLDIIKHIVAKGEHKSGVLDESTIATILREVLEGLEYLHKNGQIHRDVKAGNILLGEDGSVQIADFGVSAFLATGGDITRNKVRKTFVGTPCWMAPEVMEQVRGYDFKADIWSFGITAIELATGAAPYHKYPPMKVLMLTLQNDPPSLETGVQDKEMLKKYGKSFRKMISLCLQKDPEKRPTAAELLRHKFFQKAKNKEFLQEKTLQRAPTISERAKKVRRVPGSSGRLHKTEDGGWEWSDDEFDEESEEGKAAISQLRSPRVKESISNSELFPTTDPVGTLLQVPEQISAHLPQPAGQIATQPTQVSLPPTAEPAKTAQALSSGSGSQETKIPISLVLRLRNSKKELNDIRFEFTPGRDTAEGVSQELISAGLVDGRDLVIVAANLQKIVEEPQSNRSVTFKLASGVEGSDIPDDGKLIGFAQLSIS
Chain of UniProt P30419 (P30419 whole entry, looked up): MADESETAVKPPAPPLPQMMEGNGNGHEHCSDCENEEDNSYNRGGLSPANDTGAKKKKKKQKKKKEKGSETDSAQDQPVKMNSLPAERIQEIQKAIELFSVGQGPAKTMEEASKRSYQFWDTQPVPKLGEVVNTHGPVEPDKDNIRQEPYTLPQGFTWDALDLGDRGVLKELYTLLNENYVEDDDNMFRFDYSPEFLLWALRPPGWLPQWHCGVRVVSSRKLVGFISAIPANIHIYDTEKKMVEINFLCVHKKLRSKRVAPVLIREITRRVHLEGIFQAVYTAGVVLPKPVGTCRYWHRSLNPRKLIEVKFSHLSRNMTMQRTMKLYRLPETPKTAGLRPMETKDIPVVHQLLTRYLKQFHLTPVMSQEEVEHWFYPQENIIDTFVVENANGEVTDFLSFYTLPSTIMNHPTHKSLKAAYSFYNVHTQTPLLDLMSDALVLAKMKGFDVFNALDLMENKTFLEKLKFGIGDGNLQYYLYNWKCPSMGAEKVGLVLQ
Chain of UniProt Q99747 (Q99747 whole entry, looked up): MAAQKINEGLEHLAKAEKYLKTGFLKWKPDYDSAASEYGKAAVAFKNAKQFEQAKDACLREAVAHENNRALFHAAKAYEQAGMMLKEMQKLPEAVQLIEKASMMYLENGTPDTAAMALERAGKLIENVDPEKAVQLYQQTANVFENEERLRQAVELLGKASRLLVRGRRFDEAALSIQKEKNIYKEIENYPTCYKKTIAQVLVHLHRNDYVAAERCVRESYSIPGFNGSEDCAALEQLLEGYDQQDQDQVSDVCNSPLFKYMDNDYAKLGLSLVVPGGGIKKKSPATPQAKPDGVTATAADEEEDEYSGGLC
Chain of UniProt Q7L1V2 (Q7L1V2 whole entry, looked up): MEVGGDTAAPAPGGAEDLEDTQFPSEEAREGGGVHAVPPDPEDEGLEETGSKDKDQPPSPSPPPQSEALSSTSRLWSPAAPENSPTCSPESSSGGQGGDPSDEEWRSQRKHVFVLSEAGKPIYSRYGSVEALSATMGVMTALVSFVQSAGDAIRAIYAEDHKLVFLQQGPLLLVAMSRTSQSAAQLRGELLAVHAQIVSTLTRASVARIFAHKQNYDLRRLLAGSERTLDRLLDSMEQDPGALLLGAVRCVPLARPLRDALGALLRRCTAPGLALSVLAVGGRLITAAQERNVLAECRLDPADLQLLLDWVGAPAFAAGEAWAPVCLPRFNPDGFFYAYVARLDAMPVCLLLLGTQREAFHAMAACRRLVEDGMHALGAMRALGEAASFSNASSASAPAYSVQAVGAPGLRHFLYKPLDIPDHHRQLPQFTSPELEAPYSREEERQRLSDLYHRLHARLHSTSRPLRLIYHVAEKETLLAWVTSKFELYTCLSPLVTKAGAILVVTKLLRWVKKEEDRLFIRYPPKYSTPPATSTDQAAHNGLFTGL
Chain of UniProt Q9BZQ8 (Q9BZQ8 whole entry, looked up): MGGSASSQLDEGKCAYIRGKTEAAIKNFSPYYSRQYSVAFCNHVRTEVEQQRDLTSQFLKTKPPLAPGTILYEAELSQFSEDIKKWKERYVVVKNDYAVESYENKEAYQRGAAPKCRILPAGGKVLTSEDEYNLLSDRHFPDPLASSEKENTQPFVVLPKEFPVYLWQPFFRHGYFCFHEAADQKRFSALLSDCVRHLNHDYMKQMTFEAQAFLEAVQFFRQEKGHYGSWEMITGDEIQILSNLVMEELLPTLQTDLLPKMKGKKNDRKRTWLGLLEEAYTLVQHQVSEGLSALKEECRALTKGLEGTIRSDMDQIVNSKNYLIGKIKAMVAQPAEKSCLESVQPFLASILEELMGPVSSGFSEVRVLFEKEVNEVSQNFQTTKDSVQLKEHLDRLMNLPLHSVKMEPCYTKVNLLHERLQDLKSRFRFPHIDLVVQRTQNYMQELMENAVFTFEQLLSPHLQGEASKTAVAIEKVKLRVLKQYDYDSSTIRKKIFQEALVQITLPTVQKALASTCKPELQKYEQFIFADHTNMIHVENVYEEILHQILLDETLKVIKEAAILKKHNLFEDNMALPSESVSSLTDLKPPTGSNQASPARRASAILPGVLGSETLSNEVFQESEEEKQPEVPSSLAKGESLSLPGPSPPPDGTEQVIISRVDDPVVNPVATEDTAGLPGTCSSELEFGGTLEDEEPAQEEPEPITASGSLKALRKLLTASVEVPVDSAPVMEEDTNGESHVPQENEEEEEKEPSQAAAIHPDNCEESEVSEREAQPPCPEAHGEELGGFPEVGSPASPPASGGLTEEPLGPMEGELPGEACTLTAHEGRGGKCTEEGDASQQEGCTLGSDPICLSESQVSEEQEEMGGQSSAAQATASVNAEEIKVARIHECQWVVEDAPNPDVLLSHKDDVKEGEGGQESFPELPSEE
Chain of UniProt Q9UI09 (Q9UI09 whole entry, looked up): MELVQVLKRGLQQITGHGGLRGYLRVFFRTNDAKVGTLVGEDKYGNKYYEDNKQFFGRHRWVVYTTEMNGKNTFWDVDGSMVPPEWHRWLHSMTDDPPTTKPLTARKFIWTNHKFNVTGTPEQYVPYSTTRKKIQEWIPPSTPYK
Chain of UniProt Q9ULX3 (Q9ULX3 whole entry, looked up): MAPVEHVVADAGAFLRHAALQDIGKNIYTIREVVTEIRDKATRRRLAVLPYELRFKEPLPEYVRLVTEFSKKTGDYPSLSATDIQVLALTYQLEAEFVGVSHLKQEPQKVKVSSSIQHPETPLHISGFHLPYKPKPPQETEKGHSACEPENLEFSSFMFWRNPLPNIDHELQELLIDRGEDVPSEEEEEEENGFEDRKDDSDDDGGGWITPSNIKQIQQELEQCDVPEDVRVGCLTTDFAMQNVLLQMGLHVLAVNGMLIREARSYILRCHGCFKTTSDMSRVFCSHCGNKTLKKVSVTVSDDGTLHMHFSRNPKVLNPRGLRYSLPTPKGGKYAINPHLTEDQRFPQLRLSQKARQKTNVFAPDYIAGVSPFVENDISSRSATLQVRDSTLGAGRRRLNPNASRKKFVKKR
Chain of UniProt Q13952 (Q13952 whole entry, looked up): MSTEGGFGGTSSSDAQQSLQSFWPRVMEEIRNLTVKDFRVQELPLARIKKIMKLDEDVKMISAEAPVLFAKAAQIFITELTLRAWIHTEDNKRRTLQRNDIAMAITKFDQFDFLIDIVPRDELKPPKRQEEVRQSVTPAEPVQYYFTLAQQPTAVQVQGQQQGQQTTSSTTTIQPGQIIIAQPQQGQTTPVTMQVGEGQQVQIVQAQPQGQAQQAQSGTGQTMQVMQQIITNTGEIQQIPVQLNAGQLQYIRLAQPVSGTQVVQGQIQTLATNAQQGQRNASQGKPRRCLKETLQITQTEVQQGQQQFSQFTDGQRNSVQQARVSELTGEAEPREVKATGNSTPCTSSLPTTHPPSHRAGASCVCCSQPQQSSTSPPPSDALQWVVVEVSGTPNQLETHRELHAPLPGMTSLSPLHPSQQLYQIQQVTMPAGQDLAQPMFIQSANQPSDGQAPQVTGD
Chain of UniProt Q15014 (Q15014 whole entry, looked up): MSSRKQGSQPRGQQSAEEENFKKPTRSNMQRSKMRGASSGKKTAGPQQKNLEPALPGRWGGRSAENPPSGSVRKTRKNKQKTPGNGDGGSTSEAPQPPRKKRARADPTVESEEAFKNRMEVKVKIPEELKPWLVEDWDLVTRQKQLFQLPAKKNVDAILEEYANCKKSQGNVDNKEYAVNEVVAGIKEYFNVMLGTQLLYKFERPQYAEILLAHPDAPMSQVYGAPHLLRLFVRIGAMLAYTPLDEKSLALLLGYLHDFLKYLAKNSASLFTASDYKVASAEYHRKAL

Q: With NOB1 (UniProt Q9ULX3) as the target, how does the log2 fold change read?
A: 0.039 (inactive)

Q: Which log2 fold change does the source give for NDUFA12 (UniProt Q9UI09) here?
A: 0.022 (inactive)

Q: NBN (UniProt O60934) was tested. Which log2 fold change did it give?
A: 0.017 (inactive)

Q: For NIBAN1 (UniProt Q9BZQ8), which log2 fold change is on record?
A: 0.05 (inactive)

Q: Which log2 fold change does the source give for OXSR1 (UniProt O95747) here?
A: 0.019 (inactive)

Q: NFYC (UniProt Q13952) was tested. Which log2 fold change did it give?
A: 0.005 (inactive)

Q: NAPG (UniProt Q99747) was tested. Which log2 fold change did it give?
A: 0.044 (inactive)

Q: For NUP210 (UniProt Q8TEM1), which log2 fold change is on record?
A: -0.029 (inactive)

Q: With MRPS24 (UniProt Q96EL2) as the target, how does the log2 fold change read?
A: -0.01 (inactive)

Q: NMT1 (UniProt P30419) was tested. Which log2 fold change did it give?
A: -0.012 (inactive)

Q: NUP205 (UniProt Q92621) was tested. Which log2 fold change did it give?
A: 0.009 (inactive)

Q: Which log2 fold change does the source give for MRPL46 (UniProt Q9H2W6) here?
A: 0.061 (inactive)

Q: With MON1B (UniProt Q7L1V2) as the target, how does the log2 fold change read?
A: 0.064 (inactive)

Q: Which log2 fold change does the source give for NFX1 (UniProt Q12986) here?
A: -0.113 (inactive)

Q: With MRPS16 (UniProt Q9Y3D3) as the target, how does the log2 fold change read?
A: 0.055 (inactive)

Compound: CC1=C(C=C(C=C1)NC(=O)C2=CC(=CC=C2)N(C)C)NC(=O)C3=CC=C(C=C3)O
Assay: as above
Summary of the method: as §1

Q: Which log2 fold change does the source give for NDUFA6 (UniProt P56556) here?
A: -0.082 (inactive)

Q: Which log2 fold change does the source give for MORF4L2 (UniProt Q15014) here?
A: -0.061 (inactive)

Q: Which log2 fold change does the source give for NOL7 (UniProt Q9UMY1) here?
A: -0.055 (inactive)

Q: With NELFA (UniProt Q9H3P2) as the target, how does the log2 fold change read?
A: -0.124 (inactive)

Q: NHLRC2 (UniProt Q8NBF2) was tested. Which log2 fold change did it give?
A: 0.225 (inactive)

Q: MRPS25 (UniProt P82663) was tested. Which log2 fold change did it give?
A: -0.009 (inactive)

Q: With MINK1 (UniProt Q8N4C8) as the target, how does the log2 fold change read?
A: 0.038 (inactive)

Q: How did the log2 fold change turn out when OSBPL8 (UniProt Q9BZF1) was run?
A: 0.011 (inactive)

Q: NDUFA9 (UniProt Q16795) was tested. Which log2 fold change did it give?
A: -0.036 (inactive)

Q: For NTMT1 (UniProt Q9BV86), which log2 fold change is on record?
A: 0.037 (inactive)

Q: How did the log2 fold change turn out when NFATC3 (UniProt Q12968) was run?
A: -0.506 (inactive)

Q: NAA11 (UniProt Q9BSU3) was tested. Which log2 fold change did it give?
A: 0.006 (inactive)

Q: NUDT1 (UniProt P36639) was tested. Which log2 fold change did it give?
A: -0.058 (inactive)

Q: With MRPS18B (UniProt Q9Y676) as the target, how does the log2 fold change read?
A: -0.165 (inactive)

Q: NOP56 (UniProt O00567) was tested. Which log2 fold change did it give?
A: -0.001 (inactive)

Q: MRPS15 (UniProt P82914) was tested. Which log2 fold change did it give?
A: -0.026 (inactive)

Q: With MXRA7 (UniProt P84157) as the target, how does the log2 fold change read?
A: -0.015 (inactive)

Q: How did the log2 fold change turn out when NPC1 (UniProt O15118) was run?
A: 0.01 (inactive)

Q: For NUCKS1 (UniProt Q9H1E3), which log2 fold change is on record?
A: 0.065 (inactive)

Q: How did the log2 fold change turn out when NCAPG (UniProt Q9BPX3) was run?
A: -0.074 (inactive)

Q: Which log2 fold change does the source give for NDUFB7 (UniProt P17568) here?
A: -0.006 (inactive)

Q: Which log2 fold change does the source give for NACC1 (UniProt Q96RE7) here?
A: -0.012 (inactive)

Q: With NDUFS8 (UniProt O00217) as the target, how does the log2 fold change read?
A: 0 (inactive)

Q: How did the log2 fold change turn out when NCL (UniProt P19338) was run?
A: -0.056 (inactive)

Q: Which log2 fold change does the source give for NOB1 (UniProt Q9ULX3) here?
A: 0.047 (inactive)

Q: For NDUFA12 (UniProt Q9UI09), which log2 fold change is on record?
A: -0.1 (inactive)

Q: For NBN (UniProt O60934), which log2 fold change is on record?
A: -0.008 (inactive)

Q: For NIBAN1 (UniProt Q9BZQ8), which log2 fold change is on record?
A: -0.036 (inactive)

Q: OXSR1 (UniProt O95747) was tested. Which log2 fold change did it give?
A: -0.11 (inactive)

Q: How did the log2 fold change turn out when NFYC (UniProt Q13952) was run?
A: 0.011 (inactive)

Q: With NAPG (UniProt Q99747) as the target, how does the log2 fold change read?
A: -0.115 (inactive)

Q: How did the log2 fold change turn out when NUP210 (UniProt Q8TEM1) was run?
A: 0.052 (inactive)

Q: With MRPS24 (UniProt Q96EL2) as the target, how does the log2 fold change read?
A: -0.037 (inactive)

Q: NMT1 (UniProt P30419) was tested. Which log2 fold change did it give?
A: -0.006 (inactive)

Q: NUP205 (UniProt Q92621) was tested. Which log2 fold change did it give?
A: 0.018 (inactive)

Q: For MRPL46 (UniProt Q9H2W6), which log2 fold change is on record?
A: -0.044 (inactive)

Q: How did the log2 fold change turn out when MON1B (UniProt Q7L1V2) was run?
A: -0.003 (inactive)

Q: Which log2 fold change does the source give for NFX1 (UniProt Q12986) here?
A: 0.051 (inactive)

Q: With MRPS16 (UniProt Q9Y3D3) as the target, how does the log2 fold change read?
A: -0.052 (inactive)
